Data taken from PubChem BioAssay (Tox21).
Records with an inconclusive call do not appear. The source made the active and inactive calls. Calls come from the whole dose curve; as a rule, active = well fitted curve in the direction sought with a large enough effect in the repeat runs; inconclusive = weak or mixed curves; inactive = no such curve, though single readings can be large; an effect the other way counts as inactive or inconclusive.

What was measured:
[1] = A CellTox Green Cytotoxicity Assay to monitor cytotoxicity in HEK293 cells - 32 hour (AID 1224881); note: nearly all actives have a fitted effect of over 40% in size
Method in brief: (§1)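 Read-out: fluorescence of a cell-impermeant cyanine dye staining DNA of dead cells, proportional to cytotoxicity. HEK293, 600 cells/well with reagent, compound (23 nL DMSO) added after 5 h; reads at 0, 8, 16, 24, 32, 40 h.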

[2] = A CellTox Green Cytotoxicity Assay to monitor cytotoxicity in HepG2 cells - 0 hour (AID 1224882); note: nearly all actives have a fitted effect of over 35% in size
Method in brief: (§2)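 HepG2, 600 cells/well premixed w/ CellTox Green; 5 h settle, 37 C/5% CO2; pintool cpd add (DMSO); 37 C, 40 h; fluorescence read at 0, 8, 16, 24, 32, 40 h.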

[3] = A CellTox Green Cytotoxicity Assay to monitor cytotoxicity in HepG2 cells - 32 hour (AID 1224883); note: nearly all actives have a fitted effect of over 50% in size
Method in brief: as §2

[4] = qHTS RealTime-Glo MT Cell Viability Assay in HepG2 cells - 16 hour (AID 1224885); note: nearly all actives have a fitted effect of over 50% in size
Method in brief: (§3)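 Tox21 10K library screened in qHTS format on HepG2 cells carrying RealTime-Glo reagents. Compounds were added after a 5 h preincubation, and the luminescent signal from continuous culture was measured repeatedly during 40 h treatment.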

[5] = qHTS RealTime-Glo MT Cell Viability Assay in HEK293 cells - 24 hour (AID 1224886); note: top concentration of the series differs between compounds; nearly all actives have a fitted effect of over 50% in size
Method in brief: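 Luminescence generated by NanoLuc from substrate produced by living HEK293 cells served as the viability signal. Each value reflects the reading at its stated time point during continuous 40 h compound exposure at 37 C.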

[6] = qHTS RealTime-Glo MT Cell Viability Assay in HEK293 cells - 8 hour (AID 1224887); note: nearly all actives have a fitted effect of over 50% in size; note: potency is the fitted concentration of half-maximal effect
Method in brief: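 Luminescence readout at each listed time point; HEK293, 600 cells/well, RealTime-Glo MT reagent added with cells; compounds pinned (23 nL in DMSO) after 5 h at 37 C; continuous culture at 37 C.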

[7] = A CellTox Green Cytotoxicity Assay to monitor cytotoxicity in HEK293 cells - 16 hour (AID 1224888); note: nearly all actives have a fitted effect of over 35% in size
Method in brief: as §1

[8] = qHTS RealTime-Glo MT Cell Viability Assay in HepG2 cells - 0 hour (AID 1224889); note: nearly all actives have a fitted effect of over 50% in size
Method in brief: as §3

[9] = A CellTox Green Cytotoxicity Assay to monitor cytotoxicity in HepG2 cells - 8 hour (AID 1224890); note: nearly all actives have a fitted effect of over 45% in size
Method in brief: as §2

[10] = A CellTox Green Cytotoxicity Assay to monitor cytotoxicity in HEK293 cells - 8 hour (AID 1224884); note: nearly all actives have a fitted effect of over 35% in size
Method in brief: as §1
% is set by controls: 0 for no effect and ±100 for the full control effect.

O=C/C=C/c1ccco1
inactive: Potency [1] | outcome [2] | Potency [3] | Potency [4] | Potency [5] | Potency [6] | Potency [7] | outcome [8] | Potency [9]

Clc1cc2c(cc1Cl)Oc1cc(Cl)c(Cl)cc1O2
inactive: cytotoxicity increase [1] -34% [at 0.29 µM] | cytotoxicity [2] -1.33% [at 0.29 µM] | cytotoxicity increase [3] 4.82% [at 0.29 µM] | cytotoxicity increase [10] -18.7% [at 0.29 µM] | activity change [7] -25.8% [at 0.29 µM, active compounds read high]

NC(=O)CS(=O)C(c1ccccc1)c1ccccc1 (stereo unspecified)
inactive: Potency [1] | outcome [2] | Potency [3] | Potency [10] | Potency [5] | Potency [7] | outcome [8] | Potency [9]

COc1cccc([C@@]2(O)CCCC[C@@H]2CN(C)C)c1
inactive: Potency [1] | outcome [2] | Potency [3] | Potency [4] | Potency [5] | Potency [6] | Potency [7] | outcome [8] | Potency [9]

C=C(Cl)CSC(=S)N(CC)CC
inactive: Potency [1] | outcome [2] | Potency [3] | Potency [4] | Potency [5] | Potency [6] | Potency [7] | Potency [9]

CC(Cl)(Cl)Cl
inactive: Potency [1] | outcome [2] | Potency [3] | Potency [10] | Potency [5] | Potency [6] | outcome [8] | Potency [9]

C(COCC1CO1)OCC1CO1 (stereo unspecified)
inactive: Potency [1] | outcome [2] | Potency [3] | Potency [10] | Potency [5] | Potency [6] | Potency [7] | outcome [8] | Potency [9]

Nc1c(Cl)c(F)nc(OCC(=O)O)c1Cl
inactive: Potency [1] | outcome [2] | Potency [3] | Potency [4] | Potency [5] | Potency [6] | Potency [7] | outcome [8] | Potency [9]

C[C@H](N)C(=O)c1ccccc1
inactive: Potency [1] | outcome [2] | Potency [3] | Potency [4] | Potency [5] | Potency [6] | outcome [8] | Potency [9]

CN(C)C1CCCCC1
inactive: Potency [1] | outcome [2] | Potency [3] | Potency [10] | Potency [6] | outcome [8] | Potency [9]

CCOc1cc(OP(=S)(OC)OC)nc(CC)n1
inactive: Potency [1] | outcome [2] | Potency [3] | Potency [10] | Potency [5] | Potency [6] | Potency [7] | outcome [8] | Potency [9]

CCN(CC)C1CCCCC1
inactive: Potency [1] | outcome [2] | Potency [3] | Potency [10] | Potency [5] | Potency [6] | Potency [7] | outcome [8] | Potency [9]

N=C(N)[Se]
inactive: Potency [1] | outcome [2] | Potency [3] | Potency [10] | Potency [5] | Potency [6] | Potency [7] | outcome [8]

CCOC(=O)C(Cl)Cc1cc(-n2nc(C)n(C(F)F)c2=O)c(F)cc1Cl (stereo unspecified)
active: Potency [6] 49 µM
inactive: Potency [1] | outcome [2] | Potency [3] | Potency [10] | Potency [5] | Potency [9]

CC[C@H](O)C(C[C@H](C)N(C)C)(c1ccccc1)c1ccccc1
inactive: Potency [1] | outcome [2] | Potency [3] | Potency [10] | Potency [6] | Potency [7] | outcome [8] | Potency [9]
